Consider 33 compounds from PubChem BioAssay (NCI).

Values joined by “and” are separate entries in the source; they are usually repeats but may differ in a detail not shown here. Identical values can stand only once. The panel holds about 83,000 compounds, 20% with a hit somewhere; the sample as a whole holds those more often.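 96-well plates, one dose, 48 hours. Percent growth reported; active if below 10.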 Active and inactive are the calls of the source.

For this experiment, the system named is MOLT-4 leukemia. Put plainly: NCI-60 one-dose screen, 48 h (100 = growth as untreated, 0 = no growth, -100 = all killed). The conditions noted are these: 10 µM unless noted.
Regarding `Oc1ccc2ccccc2c1N=Nc1ccccn1`, the growth was 11.4% (inactive).
Then `OC(c1cc(-c2ccc(C(F)(F)F)cc2)nc(C(F)(F)F)c1)C1CCCCN1` (stereo not drawn), with -21.7% (active) and -2.33% (active); and `C/C(=N/NC(N)=S)c1ccc(C)cc1`, with 63.9% (inactive); and `N#Cc1c2ccccc2nc2ccccc12`, with 97.1% (inactive).
Then `O=C1CSC(=S)N1Cc1cccnc1`, with 51.4% (inactive); and `O=C(c1ccccc1)C(Br)[N+](=O)[O-]` (stereo not drawn), with 20.6% (inactive); and `CC(/C=N/NC(N)=S)Cc1ccc(C(C)C)cc1` (stereo not drawn), with 67.7% (inactive).
Regarding `Nc1cc(-c2ccccc2)ccc1O`, the growth was 25.1% (inactive).
For `Oc1c(C(Nc2ccccc2)c2ccccc2)ccc2cccnc12` (stereo not drawn) the value was 21.2% (inactive); for `O=C(Cc1nc2cc(Cl)c(Cl)cc2nc1CC(=O)c1cccnc1)c1cccnc1`, 38.8% (inactive).
With `COc1cccc2c1C(=O)c1c(O)c3c(c(O)c1C2=O)C[C@@](O)(C(=O)CO)C[C@@H]3OC1CC(OC(C)=O)C(OC(C)=O)C(C)O1` (stereo partly drawn), the growth is -53.2% (active).
Regarding `O=[N+]([O-])c1ccc([I+]c2ccccc2)cc1`, the growth is 22.9% (inactive).
Then `O=C1C=CC(=O)N1c1ccccc1`, with 42.2% (inactive).
Then `O=[N+]([O-])CC(O)c1ccccc1` (stereo not drawn), with 98.6% (inactive); and `CCCCCCCCCCCCNCCCc1ccccc1`, with 54.8% (inactive).
As to `CN=C(N)N/N=C(\C)c1ccc2c(c1)Cc1ccccc1-2`, the growth is -63% (active).
Then `CCN(CC)CCNc1ccc([N+](=O)[O-])c2sc3ccccc3c(=O)c12`, with 12.1% (inactive).
For `O/N=C1\c2ccccc2-c2ccc(F)cc21` the value was 71.6% (inactive); for `COc1cc(NC(=O)C2=C(C)NC(C)=C(C(=O)Nc3cc(OC)c(Cl)cc3OC)C2c2cccc([N+](=O)[O-])c2)c(OC)cc1Cl`, 10.3% (inactive); for `CCN(CC)CCNC(Cc1ccccc1)c1ccc(OCc2ccccc2)cc1` (stereo not drawn), 57.4% (inactive).
For `c1ccc(C2NCCNC2c2ccccc2)cc1` (stereo not drawn) the value was 99.7% (inactive); for `COC(=O)Nc1nc2ccc(C3(c4ccc(F)cc4)OCCO3)cc2[nH]1`, 21.8% (inactive); for `O=[N+]([O-])c1ccc(Oc2ccccc2Cl)c([N+](=O)[O-])c1`, 22.7% (inactive).
On to `O=C(O)c1ccc2c(c1)C(=O)c1ccccc1C2=O`, for which the growth was 94.4% (inactive).
As for `CCC[CH2][Sn]1([CH2]CCC)[O]C2C(CO)OC(n3ccc(N)nc3=O)C2[O]1` (stereo not drawn), the growth is -26.6% (active).
Then `COc1cc2c(c(OC)c1OC)-c1ccc(NCc3ccccc3)c(=O)cc1[C@@H](NC(C)=O)CC2`, with 3.29% (active); and `CCN1CCCC(Nc2cc(C)nc(/N=C(/N)Nc3ccc(Cl)c(Cl)c3)n2)C1` (stereo not drawn), with -35.4% (active); and `CN=C(N)N/N=C(\c1ccccc1)c1ccc(Br)cc1`, with -14% (active).
Then `O=C(NOC(=O)c1ccccc1)c1ccccc1`, with 93% (inactive).
For `O=[n+]1c2ccccc2n([O-])c2cc(Cl)ccc21` the value was -30.4% (active); for `C(=N\Nc1ccc2ccccc2n1)/c1ccccn1`, 6.6% (active).
With `O=C(CCl)N1c2ccccc2Sc2c1ccc1ccccc21`, the growth is 12% (inactive).
For `CC(C)c1ccc(Nc2n[nH]c(=S)s2)cc1` the value was 97.6% (inactive).
